# How the values were obtained:
# Assay in all cases: DAPPL (digital affinity profiling via proximity ligation, sequencing); 10 mM Tris-HCl pH 7.5, 50 mM NaCl, 1 mM DTT, 4% glycerol, room temperature, 30 min; GST-TFs on glutathione beads, 16-mer random dsDNA library, 0.1% formaldehyde crosslink after washing; high values mean tight binding
# FLI1 = target: T1, FLI1 (Homo sapiens, UniProt Q01543 1-452); conditions: protein: recombinant; tags: N-terminal GST; dsDNA, one strand shown
# T1 sequence: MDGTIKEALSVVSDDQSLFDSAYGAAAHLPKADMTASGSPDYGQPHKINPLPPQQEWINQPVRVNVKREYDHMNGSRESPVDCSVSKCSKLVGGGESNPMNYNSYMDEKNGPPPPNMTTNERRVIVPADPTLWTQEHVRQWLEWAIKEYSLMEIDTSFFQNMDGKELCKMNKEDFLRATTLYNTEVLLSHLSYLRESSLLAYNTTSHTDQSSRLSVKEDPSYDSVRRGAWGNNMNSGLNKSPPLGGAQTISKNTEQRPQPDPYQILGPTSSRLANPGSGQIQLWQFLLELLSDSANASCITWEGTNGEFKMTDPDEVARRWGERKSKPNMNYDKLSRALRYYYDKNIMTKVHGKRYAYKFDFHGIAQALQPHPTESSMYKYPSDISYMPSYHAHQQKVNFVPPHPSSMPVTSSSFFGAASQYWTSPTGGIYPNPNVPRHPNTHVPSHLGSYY
# In short: (§1)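 Pools of DNA-barcoded human transcription factors, expressed in yeast as GST fusions on glutathione beads and combined with a tag-only sample, were incubated with 200 nmole of a 16-mer random double-stranded DNA library. Incubation took 30 min at room temperature in Tris/NaCl/DTT/glycerol buffer and was followed by washing, 0.1% formaldehyde crosslinking, proximity ligation (BsaI/T4 ligase, 1 h, 37 °C), PCR amplification and sequencing on an Illumina NextSeq500. Binding signal is the ratio of a hexamer's read frequency for a factor to its frequency for the tag-only sample.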
# ELK1 = target: T2, ELK1 (Homo sapiens, UniProt P19419 1-428); conditions: protein: recombinant; tags: N-terminal GST; dsDNA, one strand shown
# T2 sequence: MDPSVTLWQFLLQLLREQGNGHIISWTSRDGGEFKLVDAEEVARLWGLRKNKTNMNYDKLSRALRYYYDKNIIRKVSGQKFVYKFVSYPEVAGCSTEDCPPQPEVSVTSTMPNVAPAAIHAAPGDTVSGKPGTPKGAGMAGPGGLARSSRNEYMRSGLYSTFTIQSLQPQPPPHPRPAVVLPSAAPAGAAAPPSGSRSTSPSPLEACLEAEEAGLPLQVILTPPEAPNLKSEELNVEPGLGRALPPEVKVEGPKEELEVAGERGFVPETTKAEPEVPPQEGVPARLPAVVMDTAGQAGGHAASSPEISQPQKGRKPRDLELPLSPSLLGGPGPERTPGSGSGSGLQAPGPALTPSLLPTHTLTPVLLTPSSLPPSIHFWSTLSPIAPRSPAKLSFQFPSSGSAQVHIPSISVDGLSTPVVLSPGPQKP
# In short: as §1
# GABPA = target: T3, GABPA (Homo sapiens, UniProt Q06546 1-454); conditions: protein: recombinant; tags: N-terminal GST; dsDNA, one strand shown
# T3 sequence: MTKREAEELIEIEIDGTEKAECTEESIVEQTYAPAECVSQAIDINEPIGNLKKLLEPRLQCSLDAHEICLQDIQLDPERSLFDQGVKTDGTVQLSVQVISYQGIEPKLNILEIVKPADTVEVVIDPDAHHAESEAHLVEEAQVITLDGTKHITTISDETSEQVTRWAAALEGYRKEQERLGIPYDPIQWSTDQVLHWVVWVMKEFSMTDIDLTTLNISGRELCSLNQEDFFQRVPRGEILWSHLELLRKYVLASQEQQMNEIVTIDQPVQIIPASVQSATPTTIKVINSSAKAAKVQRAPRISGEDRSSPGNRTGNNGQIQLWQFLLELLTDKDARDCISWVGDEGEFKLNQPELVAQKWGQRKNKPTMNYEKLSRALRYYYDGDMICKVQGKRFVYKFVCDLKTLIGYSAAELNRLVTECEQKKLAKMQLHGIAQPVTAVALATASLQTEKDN
# In short: as §1
# ERG = target: T4, ERG (Homo sapiens, UniProt P11308 1-479); conditions: protein: recombinant; tags: N-terminal GST; dsDNA, one strand shown
# T4 sequence: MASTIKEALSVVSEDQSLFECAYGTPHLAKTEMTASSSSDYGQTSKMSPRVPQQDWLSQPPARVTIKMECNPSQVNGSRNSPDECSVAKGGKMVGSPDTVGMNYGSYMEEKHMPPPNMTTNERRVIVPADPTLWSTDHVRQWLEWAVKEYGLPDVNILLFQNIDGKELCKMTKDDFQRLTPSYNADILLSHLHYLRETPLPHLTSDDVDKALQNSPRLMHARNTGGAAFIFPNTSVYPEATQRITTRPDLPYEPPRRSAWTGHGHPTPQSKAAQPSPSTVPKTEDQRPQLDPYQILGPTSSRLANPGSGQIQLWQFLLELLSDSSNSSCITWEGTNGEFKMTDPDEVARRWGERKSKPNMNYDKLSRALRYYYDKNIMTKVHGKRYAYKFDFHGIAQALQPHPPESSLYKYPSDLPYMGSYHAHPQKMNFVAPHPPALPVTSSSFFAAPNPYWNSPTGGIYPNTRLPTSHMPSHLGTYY
# In short: as §1
# ELF1 = ELF1 (Homo sapiens, UniProt P32519 1-619); conditions: protein: recombinant; tags: N-terminal GST; dsDNA, one strand shown
# In short: as §1
# EHF = target: T5, EHF (Homo sapiens, UniProt Q9NZC4 1-300); conditions: protein: recombinant; tags: N-terminal GST; dsDNA, one strand shown
# T5 sequence: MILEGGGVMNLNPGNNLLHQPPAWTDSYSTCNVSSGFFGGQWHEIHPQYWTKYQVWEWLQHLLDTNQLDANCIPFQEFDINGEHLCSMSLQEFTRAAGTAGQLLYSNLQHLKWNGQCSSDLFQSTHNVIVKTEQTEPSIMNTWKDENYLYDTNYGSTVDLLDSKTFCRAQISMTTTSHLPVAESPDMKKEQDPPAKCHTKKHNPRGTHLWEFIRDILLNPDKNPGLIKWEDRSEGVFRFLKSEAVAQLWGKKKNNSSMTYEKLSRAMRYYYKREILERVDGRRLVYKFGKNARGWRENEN
# In short: as §1
# SPI1 = SPI1 (Homo sapiens, UniProt P17947 1-270); conditions: protein: recombinant; tags: N-terminal GST; dsDNA, one strand shown
# In short: as §1
# SPIB = SPIB (Homo sapiens, UniProt Q01892 1-262); conditions: protein: recombinant; tags: N-terminal GST; dsDNA, one strand shown
# In short: as §1
# ELK3 = target: T6, ELK3 (Homo sapiens, UniProt P41970 1-407); conditions: protein: recombinant; tags: N-terminal GST; dsDNA, one strand shown
# T6 sequence: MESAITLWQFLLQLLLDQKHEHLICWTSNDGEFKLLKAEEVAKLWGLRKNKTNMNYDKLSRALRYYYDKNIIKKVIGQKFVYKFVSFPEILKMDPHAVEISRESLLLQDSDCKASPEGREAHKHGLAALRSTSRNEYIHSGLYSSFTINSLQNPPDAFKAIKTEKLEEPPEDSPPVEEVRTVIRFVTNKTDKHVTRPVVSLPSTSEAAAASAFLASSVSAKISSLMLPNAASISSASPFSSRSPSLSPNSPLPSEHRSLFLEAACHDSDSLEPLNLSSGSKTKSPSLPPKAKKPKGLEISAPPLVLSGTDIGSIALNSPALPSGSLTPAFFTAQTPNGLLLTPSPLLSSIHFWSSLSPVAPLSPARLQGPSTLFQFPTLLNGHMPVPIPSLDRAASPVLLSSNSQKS
# In short: as §1
# FEV = target: T7, FEV (Homo sapiens, UniProt Q99581 1-238); conditions: protein: recombinant; tags: N-terminal GST; dsDNA, one strand shown
# T7 sequence: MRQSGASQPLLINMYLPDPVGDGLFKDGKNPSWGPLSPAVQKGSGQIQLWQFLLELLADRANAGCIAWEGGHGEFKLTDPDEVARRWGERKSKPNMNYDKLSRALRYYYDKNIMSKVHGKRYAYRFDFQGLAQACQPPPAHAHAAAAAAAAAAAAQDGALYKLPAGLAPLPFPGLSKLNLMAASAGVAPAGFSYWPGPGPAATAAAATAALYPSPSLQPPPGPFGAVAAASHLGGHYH
# In short: as §1
# ETV5 = ETV5 (Homo sapiens, UniProt P41161 1-510); conditions: protein: recombinant; tags: N-terminal GST; dsDNA, one strand shown
# In short: as §1
# HSF1 = HSF1 (Homo sapiens, UniProt Q00613 1-529); conditions: protein: recombinant; tags: N-terminal GST; chain copies: 3; dsDNA, one strand shown
# In short: as §1
# SPIC = target: T8, SPIC (Homo sapiens, UniProt Q8N5J4 1-248); conditions: protein: recombinant; tags: N-terminal GST; dsDNA, one strand shown
# T8 sequence: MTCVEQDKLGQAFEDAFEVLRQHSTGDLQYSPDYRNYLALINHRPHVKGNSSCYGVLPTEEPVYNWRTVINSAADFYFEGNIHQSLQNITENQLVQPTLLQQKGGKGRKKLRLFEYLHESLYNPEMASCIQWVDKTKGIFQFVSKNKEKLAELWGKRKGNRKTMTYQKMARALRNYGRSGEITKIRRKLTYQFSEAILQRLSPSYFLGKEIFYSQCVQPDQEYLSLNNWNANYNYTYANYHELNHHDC
# In short: as §1
# ELF4 = ELF4 (Homo sapiens, UniProt Q99607 1-663); conditions: protein: recombinant; tags: N-terminal GST; dsDNA, one strand shown
# In short: as §1
# ELK4 = target: T9, ELK4 (Homo sapiens, UniProt P28324-2 1-405); conditions: protein: recombinant; tags: N-terminal GST; dsDNA, one strand shown
# T9 sequence: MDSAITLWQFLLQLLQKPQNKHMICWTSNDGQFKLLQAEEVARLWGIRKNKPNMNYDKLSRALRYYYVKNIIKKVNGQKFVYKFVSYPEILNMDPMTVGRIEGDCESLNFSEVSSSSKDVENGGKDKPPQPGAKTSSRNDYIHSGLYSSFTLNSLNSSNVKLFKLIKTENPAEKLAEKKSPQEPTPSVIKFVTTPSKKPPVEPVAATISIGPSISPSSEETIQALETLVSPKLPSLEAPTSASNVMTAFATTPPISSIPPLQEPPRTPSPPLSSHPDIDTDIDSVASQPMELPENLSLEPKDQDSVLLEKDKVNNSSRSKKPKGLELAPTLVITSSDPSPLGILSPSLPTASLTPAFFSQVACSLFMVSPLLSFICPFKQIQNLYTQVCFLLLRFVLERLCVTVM
# In short: as §1
# ETV2 = target: T10, ETV2 (Homo sapiens, UniProt O00321 1-342); conditions: protein: recombinant; tags: N-terminal GST; dsDNA, one strand shown
# T10 sequence: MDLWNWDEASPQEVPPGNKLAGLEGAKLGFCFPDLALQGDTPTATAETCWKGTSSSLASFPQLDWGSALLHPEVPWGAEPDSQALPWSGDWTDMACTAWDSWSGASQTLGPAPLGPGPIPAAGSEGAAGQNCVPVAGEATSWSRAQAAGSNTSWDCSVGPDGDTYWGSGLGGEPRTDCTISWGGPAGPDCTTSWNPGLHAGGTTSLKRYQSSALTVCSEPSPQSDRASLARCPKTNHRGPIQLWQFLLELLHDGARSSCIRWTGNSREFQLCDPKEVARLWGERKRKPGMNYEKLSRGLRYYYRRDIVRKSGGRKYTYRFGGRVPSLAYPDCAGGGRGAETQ
# In short: as §1
# ELF3 = target: T11, ELF3 (Homo sapiens, UniProt P78545 1-371); conditions: protein: recombinant; tags: N-terminal GST; dsDNA, one strand shown
# T11 sequence: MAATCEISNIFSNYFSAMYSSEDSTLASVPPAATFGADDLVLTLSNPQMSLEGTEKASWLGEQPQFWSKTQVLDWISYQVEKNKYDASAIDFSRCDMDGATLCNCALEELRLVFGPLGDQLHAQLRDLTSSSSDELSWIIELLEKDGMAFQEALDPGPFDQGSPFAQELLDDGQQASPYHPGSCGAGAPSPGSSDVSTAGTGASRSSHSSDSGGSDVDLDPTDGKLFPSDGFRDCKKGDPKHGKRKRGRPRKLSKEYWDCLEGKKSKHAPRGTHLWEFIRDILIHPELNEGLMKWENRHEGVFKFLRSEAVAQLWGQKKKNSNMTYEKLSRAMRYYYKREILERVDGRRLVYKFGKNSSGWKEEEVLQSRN
# In short: as §1
# CRX = CRX (Homo sapiens, UniProt O43186 1-299); conditions: protein: recombinant; tags: N-terminal GST; dsDNA, one strand shown
# In short: as §1
# ETV1 = ETV1 (Homo sapiens, UniProt P50549 1-477); conditions: protein: recombinant; tags: N-terminal GST; dsDNA, one strand shown
# In short: as §1
# ELF1, sequence (P32519 whole entry): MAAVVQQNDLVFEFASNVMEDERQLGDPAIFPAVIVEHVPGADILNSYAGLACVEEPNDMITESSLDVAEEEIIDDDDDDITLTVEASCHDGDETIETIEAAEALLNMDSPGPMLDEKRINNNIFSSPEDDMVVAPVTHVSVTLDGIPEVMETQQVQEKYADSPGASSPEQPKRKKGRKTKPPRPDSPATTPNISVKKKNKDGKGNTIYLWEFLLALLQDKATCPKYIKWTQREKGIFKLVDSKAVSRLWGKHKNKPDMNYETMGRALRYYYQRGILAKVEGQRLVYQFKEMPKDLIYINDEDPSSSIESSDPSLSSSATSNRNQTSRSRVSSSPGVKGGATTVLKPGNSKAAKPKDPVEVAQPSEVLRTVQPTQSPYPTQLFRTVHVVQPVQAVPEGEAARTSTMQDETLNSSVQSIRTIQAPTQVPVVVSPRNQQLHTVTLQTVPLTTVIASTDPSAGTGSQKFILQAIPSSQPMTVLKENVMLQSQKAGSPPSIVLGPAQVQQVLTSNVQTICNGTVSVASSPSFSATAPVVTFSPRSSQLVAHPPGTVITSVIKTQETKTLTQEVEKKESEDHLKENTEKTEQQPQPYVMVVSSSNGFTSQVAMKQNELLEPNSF
# ELF4, sequence (Q99607 whole entry): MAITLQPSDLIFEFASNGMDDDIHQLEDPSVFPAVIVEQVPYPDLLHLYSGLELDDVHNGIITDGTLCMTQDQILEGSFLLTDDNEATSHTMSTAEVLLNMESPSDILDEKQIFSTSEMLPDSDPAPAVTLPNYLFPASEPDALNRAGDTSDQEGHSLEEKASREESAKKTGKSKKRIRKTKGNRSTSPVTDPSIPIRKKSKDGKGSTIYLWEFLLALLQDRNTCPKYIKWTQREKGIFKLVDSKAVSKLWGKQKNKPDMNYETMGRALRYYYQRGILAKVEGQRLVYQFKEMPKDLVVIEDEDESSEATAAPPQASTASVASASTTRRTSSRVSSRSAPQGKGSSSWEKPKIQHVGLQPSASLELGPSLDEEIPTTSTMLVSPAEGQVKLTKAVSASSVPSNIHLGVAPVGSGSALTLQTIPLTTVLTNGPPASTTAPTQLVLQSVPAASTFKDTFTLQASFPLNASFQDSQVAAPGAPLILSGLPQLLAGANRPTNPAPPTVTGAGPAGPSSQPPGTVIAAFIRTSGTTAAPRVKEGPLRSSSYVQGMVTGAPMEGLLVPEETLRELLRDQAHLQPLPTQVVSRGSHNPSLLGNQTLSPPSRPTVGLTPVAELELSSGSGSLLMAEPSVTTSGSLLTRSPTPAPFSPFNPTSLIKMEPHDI
# SPIB, sequence (Q01892 whole entry): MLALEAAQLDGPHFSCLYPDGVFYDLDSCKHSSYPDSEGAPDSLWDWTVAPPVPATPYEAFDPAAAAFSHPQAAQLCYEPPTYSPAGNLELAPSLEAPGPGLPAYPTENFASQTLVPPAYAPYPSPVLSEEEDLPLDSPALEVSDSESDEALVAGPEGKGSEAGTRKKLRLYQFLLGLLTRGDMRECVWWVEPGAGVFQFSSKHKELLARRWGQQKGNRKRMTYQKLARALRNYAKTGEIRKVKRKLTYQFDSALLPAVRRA
# ETV5, sequence (P41161 whole entry): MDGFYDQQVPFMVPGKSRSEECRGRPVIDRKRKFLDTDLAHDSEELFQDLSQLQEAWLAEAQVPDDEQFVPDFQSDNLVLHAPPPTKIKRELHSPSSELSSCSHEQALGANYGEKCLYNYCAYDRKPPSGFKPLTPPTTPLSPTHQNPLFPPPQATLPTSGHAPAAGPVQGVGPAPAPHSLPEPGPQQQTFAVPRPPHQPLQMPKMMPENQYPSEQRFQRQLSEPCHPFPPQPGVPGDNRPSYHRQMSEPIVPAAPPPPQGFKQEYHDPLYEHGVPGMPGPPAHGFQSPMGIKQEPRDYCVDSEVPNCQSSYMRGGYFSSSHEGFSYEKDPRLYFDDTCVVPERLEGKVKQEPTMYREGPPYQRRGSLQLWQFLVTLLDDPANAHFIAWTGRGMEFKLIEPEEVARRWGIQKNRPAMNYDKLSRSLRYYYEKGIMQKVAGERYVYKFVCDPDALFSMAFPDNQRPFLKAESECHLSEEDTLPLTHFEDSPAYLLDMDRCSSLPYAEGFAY
# HSF1, sequence (Q00613 whole entry): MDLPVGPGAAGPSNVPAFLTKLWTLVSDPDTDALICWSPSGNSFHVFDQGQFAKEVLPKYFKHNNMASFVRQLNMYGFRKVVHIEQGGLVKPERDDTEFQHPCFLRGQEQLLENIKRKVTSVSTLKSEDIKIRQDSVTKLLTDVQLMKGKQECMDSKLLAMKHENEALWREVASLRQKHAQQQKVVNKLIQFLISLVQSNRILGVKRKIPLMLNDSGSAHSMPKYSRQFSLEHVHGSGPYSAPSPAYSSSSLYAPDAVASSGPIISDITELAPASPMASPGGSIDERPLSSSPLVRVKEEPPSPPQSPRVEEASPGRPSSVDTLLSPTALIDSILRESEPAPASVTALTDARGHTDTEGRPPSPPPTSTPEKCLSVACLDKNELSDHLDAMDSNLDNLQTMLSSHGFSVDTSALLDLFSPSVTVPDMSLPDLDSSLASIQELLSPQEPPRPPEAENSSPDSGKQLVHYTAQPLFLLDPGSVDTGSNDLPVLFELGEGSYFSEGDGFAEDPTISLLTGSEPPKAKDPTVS
# ETV1, sequence (P50549 whole entry): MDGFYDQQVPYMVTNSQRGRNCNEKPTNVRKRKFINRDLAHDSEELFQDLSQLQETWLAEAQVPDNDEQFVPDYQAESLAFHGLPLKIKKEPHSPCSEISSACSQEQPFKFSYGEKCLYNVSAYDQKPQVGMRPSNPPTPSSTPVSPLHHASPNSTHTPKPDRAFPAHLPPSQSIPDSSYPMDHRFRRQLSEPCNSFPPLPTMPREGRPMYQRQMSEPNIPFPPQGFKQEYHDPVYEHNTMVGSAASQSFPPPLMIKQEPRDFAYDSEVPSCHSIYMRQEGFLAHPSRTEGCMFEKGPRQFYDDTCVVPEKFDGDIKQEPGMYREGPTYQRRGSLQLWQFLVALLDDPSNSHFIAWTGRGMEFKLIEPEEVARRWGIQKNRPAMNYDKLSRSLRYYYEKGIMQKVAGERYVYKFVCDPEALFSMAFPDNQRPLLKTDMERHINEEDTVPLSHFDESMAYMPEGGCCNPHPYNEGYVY
# CRX, sequence (O43186 whole entry): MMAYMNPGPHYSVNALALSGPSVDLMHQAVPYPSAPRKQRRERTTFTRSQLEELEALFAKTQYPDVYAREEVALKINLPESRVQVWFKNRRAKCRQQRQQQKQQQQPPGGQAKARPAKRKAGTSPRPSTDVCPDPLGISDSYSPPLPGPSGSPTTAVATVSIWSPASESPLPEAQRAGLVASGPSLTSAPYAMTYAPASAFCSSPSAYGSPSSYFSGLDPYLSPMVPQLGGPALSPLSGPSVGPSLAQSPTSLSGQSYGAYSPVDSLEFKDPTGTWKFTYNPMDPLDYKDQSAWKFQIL
sequence,measurement,setting,value
TTCCAC,binding signal,FLI1,"1.39 fold enrichment (6-mer frequency, TF over GST control)"
same,binding signal,ELK1,"1.28 fold enrichment (6-mer frequency, TF over GST control)"
same,binding signal,GABPA,"1.38 fold enrichment (6-mer frequency, TF over GST control)"
same,binding signal,ERG,"1.4 fold enrichment (6-mer frequency, TF over GST control)"
same,binding signal,ELF1,"1.45 fold enrichment (6-mer frequency, TF over GST control)"
same,binding signal,EHF,"1.33 fold enrichment (6-mer frequency, TF over GST control)"
same,binding signal,SPI1,"1.42 fold enrichment (6-mer frequency, TF over GST control)"
same,binding signal,SPIB,"1.35 fold enrichment (6-mer frequency, TF over GST control)"
same,binding signal,ELK3,"1.5 fold enrichment (6-mer frequency, TF over GST control)"
same,binding signal,FEV,"1.37 fold enrichment (6-mer frequency, TF over GST control)"
same,binding signal,ETV5,"1.41 fold enrichment (6-mer frequency, TF over GST control)"
same,binding signal,HSF1,"1.83 fold enrichment (6-mer frequency, TF over GST control)"
same,binding signal,SPIC,"1.57 fold enrichment (6-mer frequency, TF over GST control)"
same,binding signal,ELF4,"1.42 fold enrichment (6-mer frequency, TF over GST control)"
same,binding signal,ELK4,"1.39 fold enrichment (6-mer frequency, TF over GST control)"
same,binding signal,ETV2,"1.42 fold enrichment (6-mer frequency, TF over GST control)"
same,binding signal,ELF3,"1.38 fold enrichment (6-mer frequency, TF over GST control)"
same,binding signal,CRX,"1.26 fold enrichment (6-mer frequency, TF over GST control)"
same,binding signal,ETV1,"1.38 fold enrichment (6-mer frequency, TF over GST control)"
